# PubChem BioAssay (NCI)
# This is part of a sample that, as a whole, favours compounds with a hit. Of some 83,000 tested, about 20% had one in any assay.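 Interpretation: 100, growth as untreated; towards 0, rising growth inhibition; 0, no net growth; 0 to -100, cell death. Compounds scoring below 10 were considered active.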 Calls of active or inactive are those of the source.
# System: SN12C renal
# Assay: NCI-60 one-dose screen, 48 h (100 = growth as untreated, 0 = no growth, -100 = all killed)
# Settings: 10 µM unless noted
row,Structure (SMILES),growth
1,Nc1ccc(F)c(Cl)c1F,104% (inactive)
2,COc1ccc(Br)c2c1C(=O)CC2,91.8% (inactive)
3,Oc1cccnc1CN1CCCC1,97.6% (inactive)
4,CC(C)(CC(=O)O)CC(=O)O,97.2% (inactive)
5,CN=S(=O)(OCCCCCOS(=O)(=NC)c1ccc(C)cc1)c1ccc(C)cc1 (stereo unspecified),95.1% (inactive)
6,NC(CO)(CO)c1ccccc1,108% (inactive)
7,CC1CC2C3CCC4=CC(=O)CCC4(C)C3CCC2(C)C1(O)C(=O)CO (stereo unspecified),102% (inactive)
8,CC(c1ccccc1)N1C(=O)CSC1=S (stereo unspecified),62.4% (inactive)
9,CN1CCN(C(=S)S)CC1,108% (inactive)
10,Nc1ncnc(Nc2ccccc2)n1,105% (inactive)
11,O=c1cc(C(F)(F)F)[nH]c(=S)[nH]1,95% (inactive)
12,CCOC(=O)c1c(C)[nH]c(C)c1C=O,95.8% (inactive)
13,CCOP(=O)(NC(c1ccccc1)c1ccccc1)OCC,146% (inactive)
14,CC(C)(C)[Si](C)(C)OCC1OC(n2cnc3c(N)ncnc32)CC1OS(C)(=O)=O (stereo unspecified),101% (inactive)
15,Nc1nc(Cl)cc(Cl)n1,110% (inactive)
16,C=C(C)COc1ccc(C(C)(C)C)cc1,103% (inactive)
17,Nc1ccc2c(c1)Cc1cc(N)c(N)cc1-2,93.3% (inactive)
18,Clc1ccc(C(SCc2ccccc2)SCc2ccccc2)cc1,104% (inactive)
19,O=[N+]([O-])c1ccc(-c2nc(N(CCO)CCO)c3ccccc3n2)o1,4.44% (active)

row,Structure (SMILES),growth
1,CCNC(=O)OCCc1c2ccccc2nc2ccccc12,119% (inactive)
2,C=C(OC(C)=O)c1ccccc1,96% (inactive)
3,O=C(OCc1ccccc1)n1nnc2ccccc21,97% (inactive)
4,Cc1ccc2nc(N)nnc2c1,98.4% (inactive)
5,CC(=O)NC(CCC(=O)c1ccccc1)C(=O)O (stereo unspecified),98.5% (inactive)
6,CCOC(=O)/C(C#N)=C\c1c[nH]c2ccccc12,90.5% (inactive)
7,CCN(C(=O)Nc1ccccc1Cl)c1ccccc1,113% (inactive)
8,Nc1cc2ccccc2c(O)c1O,-22.3% (active)
9,NC(CSSCC(N)C(=O)O)C(=O)O (stereo unspecified),-11.2% (active)
10,COc1cc(C(=O)N2CCN(c3ccccc3)CC2)c2ccccc2n1,36.8% (inactive)
11,Cc1ccc(C)c(CCO)c1,99.9% (inactive)
12,S=c1nc2[nH]c3ccccc3c2n[nH]1,92.2% (inactive)
13,NCCCN1CCCC1=O,97.5% (inactive)
14,Cc1c(Cl)cccc1N=C=S,99.9% (inactive)
15,O=[n+]1ccn([O-])c2ccccc21,97.4% (inactive)
16,Nc1ncnc2c1ncn2C1OC(CO)C2OC21 (stereo unspecified),95.7% (inactive)
17,CCOc1ccc2c(c1)c(C)cc(C)[n+]2CC,64.6% (inactive)
18,Cc1ccc(S(N)(=O)=O)cc1Cl,106% (inactive)
19,O=C1C=Cc2ccccc2/C1=C/c1[nH]c(=O)[nH]c1O,60.6% (inactive)

# System: UO-31 renal
# Assay: as above
# Settings: 10 µM unless noted
row,Structure (SMILES),growth
1,Nc1ccc(F)c(Cl)c1F,98.7% (inactive)
2,COc1ccc(Br)c2c1C(=O)CC2,85.4% (inactive)
3,Oc1cccnc1CN1CCCC1,92.1% (inactive)
4,CC(C)(CC(=O)O)CC(=O)O,94% (inactive)
5,CN=S(=O)(OCCCCCOS(=O)(=NC)c1ccc(C)cc1)c1ccc(C)cc1 (stereo unspecified),49.4% (inactive)
6,NC(CO)(CO)c1ccccc1,88.6% (inactive)
7,CC1CC2C3CCC4=CC(=O)CCC4(C)C3CCC2(C)C1(O)C(=O)CO (stereo unspecified),92.2% (inactive)
8,CC(c1ccccc1)N1C(=O)CSC1=S (stereo unspecified),49.2% (inactive)
9,CN1CCN(C(=S)S)CC1,98.4% (inactive)
10,Nc1ncnc(Nc2ccccc2)n1,86.5% (inactive)
11,O=c1cc(C(F)(F)F)[nH]c(=S)[nH]1,87.3% (inactive)
12,CCOC(=O)c1c(C)[nH]c(C)c1C=O,104% (inactive)
13,CCOP(=O)(NC(c1ccccc1)c1ccccc1)OCC,84.4% (inactive)
14,CC(C)(C)[Si](C)(C)OCC1OC(n2cnc3c(N)ncnc32)CC1OS(C)(=O)=O (stereo unspecified),86.8% (inactive)
15,Nc1nc(Cl)cc(Cl)n1,95.2% (inactive)
16,C=C(C)COc1ccc(C(C)(C)C)cc1,95.3% (inactive)
17,Nc1ccc2c(c1)Cc1cc(N)c(N)cc1-2,91.4% (inactive)
18,Clc1ccc(C(SCc2ccccc2)SCc2ccccc2)cc1,90% (inactive)
19,O=[N+]([O-])c1ccc(-c2nc(N(CCO)CCO)c3ccccc3n2)o1,-40.6% (active)

row,Structure (SMILES),growth
1,CCNC(=O)OCCc1c2ccccc2nc2ccccc12,92.2% (inactive)
2,C=C(OC(C)=O)c1ccccc1,101% (inactive)
3,O=C(OCc1ccccc1)n1nnc2ccccc21,94.9% (inactive)
4,Cc1ccc2nc(N)nnc2c1,87.5% (inactive)
5,CC(=O)NC(CCC(=O)c1ccccc1)C(=O)O (stereo unspecified),98.5% (inactive)
6,CCOC(=O)/C(C#N)=C\c1c[nH]c2ccccc12,69.6% (inactive)
7,CCN(C(=O)Nc1ccccc1Cl)c1ccccc1,91.4% (inactive)
8,Nc1cc2ccccc2c(O)c1O,55.2% (inactive)
9,NC(CSSCC(N)C(=O)O)C(=O)O (stereo unspecified),13.9% (inactive)
10,COc1cc(C(=O)N2CCN(c3ccccc3)CC2)c2ccccc2n1,44.9% (inactive)
11,Cc1ccc(C)c(CCO)c1,93.7% (inactive)
12,S=c1nc2[nH]c3ccccc3c2n[nH]1,88.6% (inactive)
13,NCCCN1CCCC1=O,95.7% (inactive)
14,Cc1c(Cl)cccc1N=C=S,81.1% (inactive)
15,O=[n+]1ccn([O-])c2ccccc21,88.6% (inactive)
16,Nc1ncnc2c1ncn2C1OC(CO)C2OC21 (stereo unspecified),100% (inactive)
17,CCOc1ccc2c(c1)c(C)cc(C)[n+]2CC,65.9% (inactive)
18,Cc1ccc(S(N)(=O)=O)cc1Cl,94.5% (inactive)
19,O=C1C=Cc2ccccc2/C1=C/c1[nH]c(=O)[nH]c1O,52.5% (inactive)
